HEK cytotox – kills HEK 293 cells; HEK 293 viability, ATP luminescence (CellTiter-Glo), 48-72 h; Potency, µM (top dose mostly 115 µM), inactives show at the top dose activity change, negative = cytotoxicity, most hits filed as inhibitors; 94,000 tested, 6.6% active; also: nearly all actives have a fitted effect of over 60% in size
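CellTiter-Glo luminescence (cellular ATP) was read after 48 or 72 hr of compound exposure at 37 degree Celsius. Cells were HEK 293 plated at 250 cells/well.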
Luciferase inh – inhibitors of firefly (Photinus pyralis) luciferase; purified P. pyralis luciferase, luminescence, biochemical; Potency, µM (titrated, usually from 115 µM), most hits filed as inhibitors; 76,000 tested, 2.5% active; AID 1347043; also: nearly all actives have a fitted effect of over 65% in size
Target sequence (P08659 whole entry, looked up): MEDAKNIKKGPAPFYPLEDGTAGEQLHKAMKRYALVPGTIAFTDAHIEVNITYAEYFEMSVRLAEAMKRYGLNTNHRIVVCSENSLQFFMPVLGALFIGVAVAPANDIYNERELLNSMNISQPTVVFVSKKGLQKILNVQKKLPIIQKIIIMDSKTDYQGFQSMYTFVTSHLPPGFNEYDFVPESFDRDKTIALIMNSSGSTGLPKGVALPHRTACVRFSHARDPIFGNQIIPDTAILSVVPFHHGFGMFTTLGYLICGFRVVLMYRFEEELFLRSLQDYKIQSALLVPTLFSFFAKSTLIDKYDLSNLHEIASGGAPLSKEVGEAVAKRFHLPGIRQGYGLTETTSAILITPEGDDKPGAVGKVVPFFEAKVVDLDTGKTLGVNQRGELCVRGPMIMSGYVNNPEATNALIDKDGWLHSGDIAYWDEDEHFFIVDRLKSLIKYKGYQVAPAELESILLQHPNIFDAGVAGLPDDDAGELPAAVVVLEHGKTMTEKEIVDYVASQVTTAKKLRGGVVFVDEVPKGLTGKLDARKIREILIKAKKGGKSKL
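Luminescence read by CCD imager after adding enzyme (10nM final) to wells holding compound, titrated in qHTS. Substrates 10uM each D-luciferin and ATP; buffer 50mM Tris acetate pH 7.5, 10mM Mg acetate, Tween-20, BSA.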
NPR1 antag – blocks ANP-stimulated signaling of human Npr1 receptor; HEK293 hNpr1 GloSensor cGMP, ANP-stimulated luminescence; P16066; Potency, µM (series often up to 46.3 µM), for the others: at the highest dose activity change, negative = inhibition, most hits filed as inhibitors; 76,000 tested, 1.6% active; calls by dose curve; also: nearly all actives have a fitted effect of over 60% in size
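HEK293 cells stably expressing human Npr1 and cGMP GloSensor pGS-40F, loaded 2 h with 2% GloSensor reagent, given compound 30 min at room temperature. Luminescence read before and 20 min after 0.1 nM hNppA.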
NIH3T3 tox – NIH 3T3 cell cytotoxicity; NIH 3T3 viability, CellTiter-Glo ATP luminescence, 48-72 h; Potency, µM (titrated, usually from 96.7 µM), for the others: top-dose activity change, negative = cytotoxicity, most hits filed as inhibitors; 94,000 tested, 4.3% active; AID 1345082; also: nearly all actives have a fitted effect of over 55% in size
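Cytotoxicity was measured by CellTiter-Glo ATP luminescence after 48 or 72 h compound exposure at 37 °C. Mouse NIH 3T3 fibroblasts were seeded at 400 cells/well and dosed by 23 nL pin transfer.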
GPT2 inh – GPT2 alanine aminotransferase inhibition | Q8TD30 | Recombinant GPT2, coupled pyruvate oxidase/HRP Amplex Red fluorescence | Potency, µM (doses to about 57.7 µM), inactives show at the highest dose activity change, negative = inhibition, usual class: inhibitors | 100,000 tested, 0.25% active | AID 1671188; also: nearly all actives have a fitted effect of over 60% in size
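GPT2 10ng/uL, a-KG 250uM, L-Ala 2mM, HEPES pH7.5 + 0.0001% Tween; 30 min RT. Then Amplex mix (PO/HRP/ThPP), 30 min RT dark, fluorescence. AOA 50uM used as positive control.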
* marks the source's active call; other numbers are inactive results; i = inactive; ? = inconclusive; . = no result shown; [ ] = remark or other dose. The list is not random: actives were taken first. Their share in the collection is about 10%. Unless noted, calls follow the shape of the dose curve; as a rule, active = well fitted curve in the direction sought with a large enough effect; inconclusive = small, poorly fitted or top-dose-only effect, or another doubt; inactive = no such curve, though single readings can be large; an effect the other way counts as inactive or inconclusive. % is scaled to controls: 0 for no effect and ±100 for the full control effect; potency is read from the fitted curve at half-maximal effect.

SMILES	HEK cytotox	Luciferase inh	NPR1 antag	NIH3T3 tox	GPT2 inh
COc1ncc(CN2CCc3c(n(Cc4cccnc4)n(-c4ccccc4)c3=O)C2)cn1	-22%[172 µM]	i	-2%[70.6 µM]	?	-7%[88.5 µM]
CC1(c2ccccc2)N(Cc2ccccc2)C(=O)OC12CCN(C(=O)Cc1cccc(F)c1)CC2 (centres undefined)	?	i	-9%	10µM*	4%
CCOc1ccc(C(=O)N2CCC3(CC2)C(=O)N(C)c2ccccc23)cc1OCC	?	i	-1%	?	2%
COc1cccc(CN2CCCCCCNC(=O)CC2c2ccccc2)c1OC (centres undefined)	45µM*	i	1%	40µM*	i
COc1cccc(CNC(=O)c2nc3sccn3c2-c2ccc(F)cc2)c1	?	.	.	?	4%
Cc1ccc(-c2cn3c(n2)CO[C@@H](CNCc2ccc(-c4ccccn4)cc2)C3)cc1	35µM*	35µM*	?	40µM*	-23%[88.5 µM]
O=C(c1cnc2n1CCN(CCc1ccccc1)CC2)N1CCC(c2ccccc2)CC1	79µM*	i	?	?	-6%[88.5 µM]
COc1ccc(-c2noc(-c3nc(-c4ccc(OC)c(OC)c4)no3)n2)cc1OC	-1%	i	1%	i	i
O=C(Cc1ccccc1Cl)N1CCCN(c2cc(-c3ccccc3)[nH]n2)CC1	?	i	-9%	?	?
CCCCc1cc(C[C@H]2CNCC[C@H]2CC(=O)Nc2nccs2)no1	?	63µM*	-12%[70.6 µM]	?	4%[88.5 µM]
COc1ccc(Cn2c(=O)c(C(=O)NCc3ccccc3)nc3cccnc32)cc1	?	.	.	?	-9%
COc1ccccc1CN(Cc1ccccc1OC)C[C@@H]1C=C(C)[C@H](Cc2nc3c(C)cccc3[nH]2)C[C@H]1C(C)C	16µM*	i	?	32µM*	-9%
CCOC(=O)C1C(=O)NCC12CCN(C(=O)c1ccc(C(C)(C)C)cc1)CC2 (centres undefined)	?	.	.	-20%	.
CCCN1CCN(C(=O)c2c(C)sc3ccn(CC(C)C)c(=O)c23)CC1	-1%	i	3%	i	i
O=C1Nc2ccccc2CC12CCN2Cc1ccc(F)cc1 (centres undefined)	?	i	0%[70.6 µM]	-25%[138 µM]	1%[88.5 µM]
CC(C)c1ccc(CC(=O)N2CCCc3ncc(C(=O)NCC(C)(C)CO)cc32)cc1	?	i	-4%[70.6 µM]	-2%[138 µM]	-1%[88.5 µM]
COc1cc(-c2nc(-c3c(C)noc3C)cc3cc(CN(C)C)oc23)ccn1	79µM*	i	-13%[70.6 µM]	40µM*	-24%[88.5 µM]
COc1ccc(-c2ccc3c(c2)C(=O)N2CC[C@H](NC(=O)c4cccs4)[C@H]2C(=O)N3)c(OC)c1	?	?	-18%	-27%	-3%
Cn1ccc2c(C(=O)NCCC(N)=O)nc(-c3cccc(CO)c3)cc21	i	i	4%[70.6 µM]	?	-3%[88.5 µM]
Cn1cnc(S(=O)(=O)N2CCCCC2c2noc(COCc3ccc(F)cc3)n2)c1 (centres undefined)	?	.	.	-16%	3%
c1ccc(-c2ccc3ncc(Nc4cccnc4)n3n2)cc1	?	i	-7%[70.6 µM]	?	?
Cc1ccc([S+](=O)([O-])NCCNC(=O)c2cccc(-c3ncccc3C#N)c2)cc1	-27%	.	.	-26%	2%
OC[C@@H]1CN(C2CCC2)C[C@H]1c1nc(-c2ccncc2)no1	-15%	45µM*	2%	-3%	i
O=C(NCc1ccc2c(c1)OCO2)C1CCc2sc(C(=O)N3CCCCCC3)cc2C1 (centres undefined)	?	i	22µM*	?	0%
CC(c1cccs1)N(C)Cc1ccsc1 (centres undefined)	i	i	0%[70.6 µM]	-7%[174 µM]	i
SMILES	HEK cytotox	Luciferase inh	NPR1 antag	NIH3T3 tox	GPT2 inh
COc1cccc(-c2cc(-c3cccnc3)c3cncn3c2)c1OC	?	50µM*	-1%[70.6 µM]	?	-2%[88.5 µM]
O=C(NC1CCCC1)C1CCCN(c2nccc(Nc3ccccc3F)n2)C1 (centres undefined)	?	.	.	40µM*	i
CNC(=O)c1cc(-c2ccccc2)cc2c1OCCN2Cc1cccnc1	?	i	-3%[70.6 µM]	?	4%[88.5 µM]
CCN1c2cc(C(=O)Nc3cccc(OC)c3)ccc2C(=O)N2CCCC21 (centres undefined)	?	i	5%	-28%	4%
COCCNC(=O)c1nc(-c2ccc(Cl)cc2)c2ccccn12	?	i	-1%[70.6 µM]	79µM*	i
COC(=O)C[C@H]1c2cccnc2C(=O)N(C)[C@@H]1C(=O)NCCc1ccccc1	?	.	.	?	-5%[27.3 µM]
COc1ccccc1NC(=O)c1cc2c(N3CCSCC3)nc(C)cn2n1	50µM*	i	2%	-10%	-2%
COC(=O)[C@@H]1Cc2c([nH]c3ccccc23)[C@H]2C[C@@H](NCCO)C[C@@H](c3cccc(OC)c3)N21	28µM*	i	1%	28µM*	-7%
CCCc1nnc(C[C@@H]2C[C@@H](C(C)C)[C@H](CO)C=C2C)o1	?	i	0%[70.6 µM]	?	-13%[88.5 µM]
COc1cccc(-c2ccc(C(=O)NCCNC(=O)NC(C)C)cc2)c1	i	.	.	-10%	.
COc1ccc(-c2cn3c(n2)CO[C@@H](CNS(C)(=O)=O)C3)cc1	-5%[172 µM]	56µM*	-1%[70.6 µM]	-4%[138 µM]	0%[88.5 µM]
CN(C)C(=O)N1CCC2(CC1)CC(c1cccc(C(F)(F)F)c1)=NO2	45µM*	.	.	?	.
O=C(NC1CC1)c1nc2cccnc2n(CCc2ccccc2)c1=O	56µM*	.	.	-32%[138 µM]	i
CN(C)c1cccc(-c2cnc(NC(=O)C3(c4ccccc4)CC3)c3c2CCO3)c1	?	i	-3%[70.6 µM]	?	i
OC(c1cccc(C(F)(F)F)c1)c1nc(Nc2cccnc2)n[nH]1 (centres undefined)	?	i	-23%[70.6 µM]	-23%[138 µM]	i
CCOc1ccccc1NC(=O)N1CCC(Cc2nncn2Cc2ccccc2)C1 (centres undefined)	3%	.	.	-20%	1%
CC(=O)NC1(C)CCN(Cc2ccccc2-c2ccccc2Oc2ccccc2)C1 (centres undefined)	?	i	-18%[70.6 µM]	79µM*	i
COc1ccc(C(=O)N[C@@H]2CCC[C@@H]2C(=O)NCc2ccccn2)cc1	0%	i	2%	-9%	i
CN(c1ccccc1)c1cc(=O)c2ccnc(NCC3CCOCC3)c2o1	?	i	5%[70.6 µM]	8.9µM*	-1%[88.5 µM]
COc1ccc(C(=O)NC2CCN(c3cc(-c4ccc(Cl)cc4)[nH]n3)C2)c(C)c1 (centres undefined)	?	i	-16%	?	-7%
O=C(NCc1cccnc1)c1cn2cc(-c3ccc(C(F)(F)F)cc3)sc2n1	20µM*	.	.	?	i

Assay outcomes from PubChem BioAssay.
